# Only some compounds are listed: those with a hit (about 8.9% of all), similar ones and a draw of the others.
# D3 antag: qHTS of D3 Dopamine Receptor Antagonist: qHTS. D(3) dopamine receptor (Homo sapiens), P35462. D3R cells, DiscoveRx beta-arrestin luminescence, antagonist mode; hits give low values. max response, negative = inhibition, %. 360,000 tested, 2.5% active. AID 652054, 2013; in the data active means max response below about -50%; inconclusive means no clear call, values can overlap the other calls; further: on the % scale 0 is the no-effect control and ±100 the full control effect
# Target sequence (P35462 whole entry, looked up): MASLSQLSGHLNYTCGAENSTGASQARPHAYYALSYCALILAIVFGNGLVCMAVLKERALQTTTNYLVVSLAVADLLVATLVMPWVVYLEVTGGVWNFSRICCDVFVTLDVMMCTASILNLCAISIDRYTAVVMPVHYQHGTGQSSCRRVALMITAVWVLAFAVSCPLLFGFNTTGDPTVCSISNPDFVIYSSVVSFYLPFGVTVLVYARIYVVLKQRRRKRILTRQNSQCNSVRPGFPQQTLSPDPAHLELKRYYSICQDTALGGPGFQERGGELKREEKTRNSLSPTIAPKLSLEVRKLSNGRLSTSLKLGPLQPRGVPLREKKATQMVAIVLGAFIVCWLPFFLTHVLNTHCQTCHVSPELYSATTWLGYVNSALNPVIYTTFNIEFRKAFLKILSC
#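 Cells plated overnight at 1500 cells/well, then exposed to library compounds with dopamine controls for 90 minutes at 37 degrees C. DiscoveRx reagent added for 30–60 minutes at room temperature; luminescence read, quantitative HTS format.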
# D3 ag: qHTS of D3 Dopamine Receptor Agonist: qHTS. D3R DiscoveRx beta-arrestin cells, luminescence, 90 min. 410,000 tested, 0.58% active. max activation, %; in the data active means max activation above about 30%; further: 0% is about no effect
#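 Cells at 1500/well, incubated overnight, then treated with pinned compounds (dopamine as control) for 90 min at 37 degrees C. DiscoveRx reagent added for 30 - 60 minutes at room temperature; luminescence read.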
# KB-V1 cytotox: qHTS assay for MDR1-selective chemotherapeutics: Primary screen using the drug-selected MDR subline cells KB-V1 | KB-V1 MDR cells viability, CellTiter-Glo, 72 h | 400,000 tested, 3.4% active | Potency, µM (series often up to 46.1 µM), hits mostly cytotoxic; further: potency means the concentration at half of the fitted maximal effect; on the % scale 0 is the no-effect control and ±100 the full control effect; nearly all actives have a fitted effect of over 60% in size
#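 Compound-treated KB-V1 multidrug-resistant cells, 72 h, 37 degrees C; viability by CellTiter-Glo. Fitted qHTS curves give the values.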
# KB-3-1 tox: qHTS assay for MDR1-selective chemotherapeutics: Primary screen using the parental adenocarcinoma cell KB-3-1 | KB-3-1 viability, CellTiter-Glo ATP luminescence, 72 h | Potency, µM (titrated, usually from 46.1 µM), actives largely listed as cytotoxic | 400,000 tested, 1.4% active | AID 1347075, 2019; further: potency means the concentration at half of the fitted maximal effect; on the % scale 0 is the no-effect control and ±100 the full control effect; nearly all actives have a fitted effect of over 60% in size
#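 Parental KB-3-1 viability, qHTS format: 72 h compound exposure, 37 °C; CellTiter-Glo; media-only wells and DMSO plates as controls; concentration-effect fits on corrected data.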
# SW480 rereplic: A quantitative high throughput screen for small molecules that induce DNA re-replication in SW480 colon adenocarcinoma cells; SW480 DNA re-replication, Hoechst DNA content imaging, 48 h; 340,000 tested, 1.8% active; Potency, µM (titrated, usually from 46.1 µM), for inactives: top-dose re-replication activation, most hits filed as activators; further: potency means the concentration at half of the fitted maximal effect; % of control where 0% means no effect; nearly all actives have a fitted effect of over 55% in size
#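 First, 250 cells per well were seeded. Next, compound or vehicle (23 nL) was pinned in, plates sat 48 hr at 37 C. Finally Hoechst was added for 40 min before fluorescence scanning.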
# MCF10A rereplic: A quantitative high throughput screen for small molecules that induce DNA re-replication in MCF 10a normal breast cells. MCF 10A DNA re-replication, Hoechst nuclear intensity, 48 h. Potency, µM (doses to about 46.1 µM), for the others: top-dose activity, positive = re-replication, actives largely listed as activators. 350,000 tested, 2.9% active. AID 624296, 2012; further: potency means the concentration at half of the fitted maximal effect; % of control where 0% means no effect; nearly all actives have a fitted effect of over 50% in size
# * marks the source's active call; other numbers are inactive results; i = inactive; ? = inconclusive; . = no result shown; [ ] = dose if it differs, or a comment. Unless noted, the call rests on the fitted dose curve; in most records, active means well fitted curve in the direction sought with a large enough effect; inconclusive means small, poorly fitted or top-dose-only effect, or another doubt; inactive means no such curve, though single readings can be large; an effect the other way counts as inactive or inconclusive.
SMILES,D3 antag,D3 ag,KB-V1 cytotox,KB-3-1 tox,SW480 rereplic,MCF10A rereplic
COc1ccc(S(=O)(=O)N(CCc2ccccc2)CC(=O)Nc2ccc(C)c(C)c2)cc1OC,.,-13,i,i,.,.
O=C(Nc1ccc(F)cc1)C(c1ccccc1OC(F)(F)F)N1CCN(c2cccc(C(F)(F)F)n2)CC1 (centres undefined),-55*,-10,?,?,.,.
CCOC(=O)c1c(-c2ccc(Br)cc2)csc1NC(=O)c1ccc(C(C)(C)C)cc1,.,7,.,.,.,.
CCCCn1c(-c2csc3c2CCC(C)C3)n[nH]c1=S (centres undefined),-12,-18,15µM*,21µM*,15%,21%
COc1ccccc1NC(=O)c1oc2ccccc2c1NC(=O)c1c(F)cccc1F,.,-6,i,i,.,.
N#C/C(=C\c1ccc(Cl)cc1Cl)c1nc(-c2cccc(Cl)c2)cs1,.,-4,.,.,.,.
O=C(Oc1ccc(Cl)c2cccnc12)C12CC3CC(CC(C3)C1)C2,-15,-15,i,i,-6%,18µM*
Cc1cc(-c2cccs2)c2c(N)c(C(=O)c3ccc4c(c3)OCO4)sc2n1,-17,4,6.5µM*,?,1.3µM*,15µM*
O=C(NC(=S)Nc1cccc(S(=O)(=O)NC2=NCCC2)c1)c1cc(-c2ccco2)nc2ccccc12,-18,-24,i,6.5µM*,9.2µM*,?
COc1cccc(CNC(=O)c2c(C)nn(-c3cccc(C)c3)c2-n2cccc2)c1,.,3,?,?,.,.
O=C(CCN1CCN(c2ccccc2)CC1)Nc1ccc(OCc2ccccc2)cc1,-9,35*,i,i,-1%,-1%
Fc1ccc(N2CCN(Cc3ccccn3)CC2)cc1,-20,-15,i,i,-1%,7%
Cc1ccc(S(=O)(=O)c2c(Nc3cc(C)ccc3C)sc(C(=O)c3ccc4c(c3)OCO4)c2N)cc1,.,-8,.,.,.,.
O=C(c1ccco1)N1CCN(C2CCCC2)CC1,-74*,-4,i,i,-10%,-5%
CCCCNc1c(-c2ccc(SC3CCCCC3)c(OC)c2)nc2ccc(C)cn12,152,-10,?,?,?,10µM*
COc1cc(Cl)c(C)cc1NC(=O)NC1COc2ccccc2C1 (centres undefined),.,-18,i,i,.,.
C(=N\N1CCN(Cc2cccc3ccccc23)CC1)/c1cccs1,-22,-5,i,i,-83%,21%
CN(CC(=O)Nc1ccc(Cl)cc1)C(=O)c1cccc(S(=O)(=O)N2CCN(Cc3ccccc3)CC2)c1,-5,2,?,16µM*,10%,?
CCCn1nc(NC(=O)c2ccccn2)c2cc3cc(C)ccc3nc21,20,1,i,?,7.3µM*,?
Cc1c(C(=O)N(C)Cc2nc3ccccc3c(=O)[nH]2)oc2ccccc12,15,-2,8.2µM*,18µM*,16µM*,10µM*
O=C(Nc1ccc(Cl)cc1)c1ccc(-n2cccn2)c([N+](=O)[O-])c1,?,-9,15µM*,?,4%,?
CC(C)OCCCn1c(=S)[nH]c2ncccc2c1=O,0,0,i,i,-5%,1%
CCN(CC)CCNC(=O)C(=O)NCC(c1cccnc1)N1CCN(c2ccc(F)cc2)CC1 (centres undefined),.,9,i,i,.,.
Cn1c(CN2CCCC2)nc2cc(NC(=O)C3CCCCC3)ccc21,-14,-1,i,i,-2%,7%
O=C(Oc1ccc2ccccc2c1)c1ccco1,-17,-6,?,i,-6%,6%
SMILES,D3 antag,D3 ag,KB-V1 cytotox,KB-3-1 tox,SW480 rereplic,MCF10A rereplic
CC(C)COC(=O)N1CCCC(c2cc(C(=O)Nc3ccccc3Cl)no2)C1 (centres undefined),79,12,i,i,.,.
CC(Sc1ccccc1)C(=O)N/N=C/c1ccccc1 (centres undefined),11,3,?,i,-3%,-1%
CCCCCCOc1ccc(OC(=O)c2ccncc2)cc1,23,-2,i,i,?,23µM*
CCCCNC(=O)NC12CC3CC(CC(C3)C1)C2,-4,-3,i,i,3%,-3%
Cc1ccc(Cn2ccc(NC(=O)c3noc4c3CCCC4)n2)cc1,6,16,i,i,3%,-9%
CC(=O)Nc1cc[n+](C(C)C(=O)c2ccc(Cl)cc2)cc1 (centres undefined),-87*,-19,?,i,-52%[1.84 µM],-13%
CCOC(=O)c1c(CN(C)C)n(-c2ccccc2)c2cc(Br)c(OC)cc12,20,3,21µM*,?,?,?
CCOC(=O)COc1ccc(S(=O)(=O)NCc2ccncc2)cc1,27,20,i,?,4%,2%
COc1ccccc1-n1c(C)nc2cc(C(=O)NCCN3CCOCC3)ccc21,-11,-6,?,i,3.7µM*,-9%
COCCCn1c(=N)c(C(=O)NCC2CCCO2)cc2c(=O)n3cccc(C)c3nc21 (centres undefined),-18,-1,?,?,6.5µM*,13µM*
CCN(CC)CCCN=Cc1c(-c2ccccc2)[nH]n(-c2nc3ccccc3s2)c1=O,-5,-15,i,i,0%,0%
Cc1ccc(Cn2c(C(=O)O)c(CNCc3cccs3)c3ccc(C)cc32)cc1,.,3,i,i,.,.
Cc1cccc(N2CCN(S(=O)(=O)c3csc(C(N)=O)c3)CC2)c1C,.,-6,i,21µM*,.,.
CCOC(=O)c1nnc(-c2ccc(C)cc2)nc1Sc1ccc(Cl)cc1,-15,2,i,i,-7%,-2%
Nc1c(C(=O)NCC2CCCO2)c2nc3ccccc3nc2n1/N=C/c1ccncc1 (centres undefined),21,7,i,i,-3%,25%
CN(C)CCN(Cc1ccccc1)S(=O)(=O)c1ccc2[nH]c(=O)ccc2c1,.,-4,i,i,.,.
CCOc1ccccc1C(=O)Nc1nc2c(s1)CC(C)CC2 (centres undefined),.,5,i,i,.,.
Oc1ccccc1N1CCN(C(=S)NCCc2ccccc2)CC1,-25,7,15µM*,?,8%,?
O=C(Nc1ccc(Cl)cc1F)c1oc(=O)c2ccccc2c1-c1ccccc1,.,6,?,i,.,.
CCc1cccc(NC(=O)CN(c2ccc(C)cc2)S(=O)(=O)c2cccs2)c1,.,3,?,i,.,.
COC(=O)c1cc(C(=O)c2ccc(Cl)cc2Cl)cn1C,39,1,13µM*,?,-11%,0%

# Compound activity: PubChem, National Center for Advancing Translational Sciences (NCATS)
